# Source: PubChem BioAssay AID485344 (National Center for Advancing Translational Sciences (NCATS), 2010)
# Several values for one entry are separate records, joined by “and”; a condition that tells them apart may be missing. Identical values can stand only once. Out of some 340,000 compounds screened, about 6,900 (2%) were called active. Cut-off read from the data, not from the text of the source: active = inhibition above about 30%; inactive = below that, where a call was filed. The sample as a whole holds a higher share of actives than the screen did. Some compounds were tested as several samples or in several runs, with calls that do not always agree.
# Biological target: D(2) dopamine receptor (Homo sapiens) (UniProt P14416)
# Assay: HTS Assay for Allosteric Antagonists of the Human D2 Dopamine Receptor: Primary Screen for Antagonists; note: 0% is about no effect
# Details: HEK293 TREx D2 cells, calcium flux, dopamine EC80; at 10 µM; stronger effect = higher value
# Procedure, shortened: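 Calcium mobilization kinetics were recorded at 1 s intervals in tetracycline-induced HEK293 T-REx D2 cells, first for 180 s after compound addition and then 180 s after EC80 dopamine.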
# D(2) dopamine receptor (Homo sapiens), sequence (P14416 whole entry, looked up): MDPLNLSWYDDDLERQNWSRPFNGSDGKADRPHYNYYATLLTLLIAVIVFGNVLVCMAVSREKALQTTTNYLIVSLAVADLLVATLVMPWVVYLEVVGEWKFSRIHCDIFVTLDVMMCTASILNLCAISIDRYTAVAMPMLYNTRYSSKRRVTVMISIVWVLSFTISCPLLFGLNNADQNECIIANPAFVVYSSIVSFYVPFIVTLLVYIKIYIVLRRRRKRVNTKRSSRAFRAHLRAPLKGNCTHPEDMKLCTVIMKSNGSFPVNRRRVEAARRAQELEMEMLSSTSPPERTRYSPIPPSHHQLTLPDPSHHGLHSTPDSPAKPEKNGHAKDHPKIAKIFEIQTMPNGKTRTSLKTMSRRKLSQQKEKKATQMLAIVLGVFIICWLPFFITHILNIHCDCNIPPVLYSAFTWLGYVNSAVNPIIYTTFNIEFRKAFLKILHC
row,SMILES,inhibition
1,O=C(OCC(=O)N1CCN(C(=O)c2ccco2)CC1)c1ccc(Cl)c(Cl)c1,20.1% (inactive)
2,CCN(CC)CCNC(=O)c1cc(S(C)(=O)=O)ccc1OC,99% (active)
3,COc1ccccc1C(=O)COC(=O)CSCC(=O)Nc1cc(C)on1,14.3% (inactive)
4,CC(=O)Nc1ccc(SC[C@H](Cc2ccccc2)N2CC[C@@H](C)CCC2=O)cc1,6.05% (inactive)
5,O=C(CNc1ccccc1N1CCCC1=O)Nc1cc(Cl)ccc1-n1cncn1,8.23% (inactive)
6,Cc1c(NC(=S)Nc2ccccc2)c(=O)n(-c2ccccc2)n1C,-10.1% (inactive)
7,N#Cc1ccc(C(=O)OCC(=O)NC(=O)NC2CCCCC2)cc1,-34.5% (inactive)
8,Cc1cc(NC(=O)Nc2ccccc2)n(-c2ccccc2)n1,31.4% (active)
9,CCOc1ncccc1C(=O)Nc1ccc(S(=O)(=O)Nc2nc(C)cc(C)n2)cc1,-33.5% (inactive)
10,COc1ccc(S(=O)(=O)N2CCCC2CNC(=O)C(=O)NC2CC2)cc1 (configuration not stated),2.63% (inactive)
11,CCN(CC(=O)Nc1ccc(S(=O)(=O)N2CCCC2)cc1)CC(=O)Nc1cccc(OC)c1,-1.82% (inactive)
12,Cc1c(NS(=O)(=O)c2cc(C(=O)NCCc3ccc(F)cc3)cc(Cl)c2Cl)c(=O)n(-c2ccccc2)n1C,0.733% (inactive)
13,CN(CC(=O)NCc1ccc2c(c1)OCO2)CC(=O)Nc1ccc(F)c(F)c1F,-25.8% (inactive)
14,CC(C(=O)N(C)CC(=O)Nc1ccccc1C(F)(F)F)N1C(=O)c2ccccc2C1=O (configuration not stated),12.3% (inactive)
15,COc1ccc(C2CC(c3cccs3)=NN2C(=O)CSc2nnc(N)s2)cc1OC (configuration not stated),-3.75% (inactive)
16,Brc1ccc(CN2CC[C@H]3C=CCc4cccc(c43)C2)cc1,-16.8% (inactive)
17,CCCCSc1[nH]c(=O)c(C(=O)OCC)cc1C#N,30.2% (active)
18,N#Cc1cccc(NC(=O)C2CCCN(C(=O)c3ccc(Cl)cc3)C2)c1 (configuration not stated),19.5% (inactive)
19,Cc1cc(NC(=O)Nc2ccc(Cl)cc2)n(-c2ccccc2)n1,40.6% (active)
20,Cc1csc2nc(COC(=O)c3cccc(N(C)C)c3)cc(=O)n12,-21.3% (inactive)
21,CCNc1c(NS(=O)(=O)c2ccc(C3CCCCC3)cc2)c(=O)oc2ccccc12,16.7% (inactive)
22,Nc1c(NCCc2ccccc2)c2ccccc2oc1=O,-22.5% (inactive)

row,SMILES,inhibition
1,CC(Oc1ccc(F)cc1)C(=O)Nc1cc(S(=O)(=O)N2CCOCC2)ccc1N1CCN(C)CC1 (configuration not stated),-1.88% (inactive)
2,COc1ccc(CNC(=O)C(NS(=O)(=O)c2cccc3nsnc23)C(C)C)cc1 (configuration not stated),7.26% (inactive)
3,COc1cccc(OCc2cc(C(=O)N3CCN(C(=O)c4ccco4)CC3)no2)c1,-3.13% (inactive)
4,O=[N+]([O-])c1ccc(S(=O)(=O)Nc2cccc(-c3ccc(N4CCCC4)nn3)c2)cc1,-6.06% (inactive)
5,Oc1c(CN2CCN(c3ccc(F)cc3)CC2)cc(Cl)c2cccnc12,49.1% (active)
6,CCOC(=O)c1ccccc1NC(=O)COC(=O)C(Cc1c[nH]c2ccccc12)NC(C)=O (configuration not stated),-6.93% (inactive)
7,CC(CCc1ccc(O)cc1)NCc1ccc(Cl)cc1Cl (configuration not stated),57% (active)
8,COc1ccc([C@H]2CC(=O)C=C(c3ccc(OC(F)(F)F)cc3)C2)cc1OC,10.4% (inactive)
9,CC(C)NC(=O)NC(=O)CSc1nnc(-c2ccccc2F)n1N,26% (inactive)
10,CCN(CCCCOC(=O)c1ccc(OC)c(OC)c1)C(C)Cc1ccc(OC)cc1 (configuration not stated),43.6% (active)
11,O=C(CCCCCn1c(=O)[nH]c2ccccc2c1=O)NCCc1c[nH]c2ccccc12,39.1% (active)
12,CC(C)OCCCNc1ncnc2c1[nH]c1ccc(F)cc12,-11.8% (inactive)
13,Cc1ccc(CN2CCN(/N=C/c3cccnc3)CC2)c(C)c1,-10.4% (inactive)
14,CCn1c(SCC(=O)NCC2CCCO2)nc2ccccc21 (configuration not stated),-20.8% (inactive)
15,O=C(CN1C(=O)CCC1=O)Nc1ccc(S(=O)(=O)N2CCOCC2)cc1,10.1% (inactive)
16,CCC(c1nnc(SCC(=O)NNC(=O)c2ccccc2)n1Cc1ccccc1)N(C)C (configuration not stated),-24.9% (inactive)
17,COc1ccccc1OC(C)C(=O)Nc1ccc(S(=O)(=O)Nc2nccs2)cc1 (configuration not stated),-2.37% (inactive)
18,Cc1ccc(S(=O)(=O)NCCN2CCOCC2)cc1C,-3.48% (inactive)
19,CCN(C(=O)CSc1ncnc2sccc12)c1c(N)n(Cc2ccccc2)c(=O)[nH]c1=O,-15.3% (inactive)
20,Cc1ccc(NC(=S)N(CCN(C)C)Cc2cccs2)cc1C,12.4% (inactive)
21,N/C(Cc1ccc([N+](=O)[O-])cc1)=N\OC(=O)C1CCCCC1,2.32% (inactive)
22,CCOC(=O)c1cn(CC(=O)Nc2ccc(C(C)C)cc2)nn1,-8.92% (inactive)

row,SMILES,inhibition
1,Cc1c(C(C)CCCO)oc(=O)c2c1Oc1c(C)c(C(C)C[C@@H](C)O)oc(=O)c1C2 (some centres not stated),17% (inactive)
2,COc1ccccc1-c1oc2ccccc2c1C#CCCCCO,13.9% (inactive)
3,CCOC(=O)C1CCCN(C(=O)COc2ccc(N(C)S(=O)(=O)c3ccc(C)cc3)cc2)C1 (configuration not stated),15.8% (inactive)
4,CCc1ccc(Nc2n[n+](-c3ccccc3)c(-c3cccc(Cl)c3Cl)s2)cc1,6.13% (inactive)
5,CCCC(=O)OCC(=O)Nc1cc(Cl)ccc1[N+](=O)[O-],-3.56% (inactive)
6,O=C(C(Cl)Cl)N1CCN(c2ccccn2)CC1,1.9% (inactive)
7,COc1ccc(S(=O)(=O)N2CCOCC2)cc1NC(=O)CSc1cc(C)ccc1C,-16% (inactive)
8,Cc1ccc(NC(=O)C(C)OC(=O)Cc2c[nH]c3ccccc23)cc1S(=O)(=O)N1CCOCC1 (configuration not stated),-4.91% (inactive)
9,CC(C)CCN1CCC(C)(NC(=O)c2ccccc2)C1=O (configuration not stated),3.51% (inactive)
10,CCOC(=O)C1CCN(C(=O)c2ccccc2N(C)S(=O)(=O)c2ccccc2)CC1,-8.5% (inactive)
11,CN(CCC(=O)Nc1cc(S(=O)(=O)N(C)C)ccc1Cl)CC(=O)Nc1ccc(F)cc1,50.6% (active)
12,C/C=C/c1ccc(OCCCCN2CCC(C)CC2)c(OC)c1,45.6% (active)
13,COc1ccccc1CNS(=O)(=O)c1cc2c3c(c1)CCC(=O)N3CCC2,-11.8% (inactive)
14,CN1CCN(c2ccc([N+](=O)[O-])c(Sc3nc4ccccc4[nH]3)c2)CC1,88.9% (active)
15,CC1(C)OC(=O)N2CCc3ccccc3C21C (configuration not stated),40.5% (active)
16,COc1ccc(C)cc1S(=O)(=O)Nc1cc2c3c(c1)CCC(=O)N3CCC2,6.3% (inactive)
17,CCCn1nc(C(=O)Nc2ccc3nc(C)sc3c2)c2ccccc2c1=O,31% (active)
18,N#Cc1ccc(OCC(=O)NC(=O)NC2CCS(=O)(=O)C2)cc1 (configuration not stated),39.2% (active)
19,O=[N+]([O-])c1ccc(NCCCN2CCOCC2)c(Cl)c1,-7.9% (inactive)
20,Cc1ccc(S(=O)(=O)N(CC(O)CN2CCCCC2)c2cccc([N+](=O)[O-])c2)cc1 (configuration not stated),35.8% (active)
21,CCN(CC)C(CNC(=O)CSc1nnnn1-c1cccc(F)c1)c1ccco1 (configuration not stated),-7.6% (inactive)
22,COc1ccccc1N1CCN(C(=O)C2Cc3ccccc3CN2C(=O)c2ccco2)CC1 (configuration not stated),-23.2% (inactive)

row,SMILES,inhibition
1,COC(=O)[C@H]1[C@H]2C[C@H]3c4[nH]c5ccccc5c4CCN3C[C@@H]2CC[C@@H]1O,-5.26% (inactive) and 43.4% (active)
2,COc1ccc(C(CNC(=O)c2cccc(S(=O)(=O)Nc3ccccc3Cl)c2)N2CCOCC2)cc1 (configuration not stated),-9.15% (inactive)
3,CCOC(=O)[C@H]1[C@H]2COc3ccc(C)cc3[C@@H]2N2C(=O)CN(Cc3ccc(F)cc3)C(=O)[C@@]12C,-3.67% (inactive)
4,CC(NCC(=O)Nc1ccccc1C(=O)NC1CC1)c1ccccc1Cl (configuration not stated),26.6% (inactive)
5,CCCCN(CCCC)CC(O)Cn1c2ccccc2c(=O)c2ccccc21 (configuration not stated),0.545% (inactive)
6,CCCSc1ncccc1C(=O)O,-16.5% (inactive)
7,CC(=O)Nc1ccc(NC(=O)COC(=O)c2ccccc2C(=O)c2ccccc2)cc1,11.9% (inactive)
8,O=C(COc1ccccc1F)NC1CC1,-13.9% (inactive)
9,CN(C)C(=O)c1nc2ccc(Cl)cn2c1CN1CCN(c2ncccn2)CC1,-10.8% (inactive)
10,O=C(CN1CCCCC1)Nc1ccccc1C(=O)NC1CC1,7.71% (inactive)
11,Cc1cc(=O)oc2c3c(cc(OCC(=O)N[C@H](C(=O)O)c4ccccc4)c12)OC(C)(C)CC3,3.15% (inactive)
12,CCn1cc(C(=O)NCc2ccc3c(c2)OCO3)c2cc(OC)c(OC)cc2c1=O,-9.78% (inactive)
13,O=C(CCNS(=O)(=O)c1ccccc1)NCCCc1ccccc1,21% (inactive)
14,CCOc1ccc(C(=O)NCC(=O)N2CCN(c3ccc(C(F)(F)F)cn3)CC2)cc1,-6.45% (inactive)
15,CCOc1ccccc1NC(=O)CCS(=O)(=O)c1cccc2nsnc12,4.79% (inactive)
16,CCC(C)[C@H]1COCCS(=O)(=O)N1Cc1ccc(C)cc1 (some centres not stated),36.6% (active)
17,Cc1ccc(C)c(N2CCN(C(=O)CCCCn3c(=O)[nH]c4ccccc4c3=O)CC2)c1,-2.01% (inactive)
18,COc1cccc(-n2c(SCC(=O)c3c[nH]c4ccccc34)nc3ccccc3c2=O)c1,-2.99% (inactive)
19,COc1ccccc1C(=O)Nc1ccc(C)c(S(=O)(=O)N2CCCCC2)c1,9.57% (inactive)
20,CCN(CC)CCC(c1ccc2c(c1)OCO2)c1c(OC)cc(OC)c2c(-c3ccccc3)cc(=O)oc12 (configuration not stated),13.4% (inactive)
21,CC(C)C(=O)NCc1cc(-c2ccc(Cl)cc2)no1,41.7% (active)
